# Results taken from the supplement of paper PMC9262897, “Low-cost anti-mycobacterial drug discovery using engineered E. coli” (Nature Communications, 2022).
# Counter-ions that a name gives are not always drawn. ± gives the standard deviation of the averaged measurements.
# System: E. coli TESEC Mtb DapB
# Assay: growth (OD600 after 10 h); higher = more growth (less inhibition)
# Settings: arabinose induction (level): High; compound 0.1 mM; raw OD600 reference: median of DMSO wells […], cell-free background 0.041
# Method: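 TESEC E. coli strains in which the native enzyme is deleted and replaced by arabinose-inducible Mtb Asd, DapB, CysH or TrpD, each grown in its selective medium. Strains were screened against the Prestwick library at 0.1 mM and 1% DMSO in 384-well format at low and high arabinose induction. Growth is read as OD600 after 10 h in triplicate.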
row,Compound,growth
1,Cc1ncc(C[n+]2csc(CCO)c2C)c(N)n1 [Thiamine hydrochloride],0.227 ± 0.024
2,CCOC(=O)C1=C(C)NC(C)=C(C(=O)OC)C1c1cccc(Cl)c1Cl (stereo not given) [Felodipine],0.07363 ± 0.0005
3,Cc1onc(-c2ccccc2)c1C(=O)N[C@@H]1C(=O)N2[C@@H]1SC(C)(C)[C@@H]2C(=O)O [Oxacillin sodium],0.192 ± 0.0086
4,CN[C@H]1CC[C@@H](c2ccc(Cl)c(Cl)c2)c2ccccc21 [Sertraline],0.0504 ± 0.00093
5,O=C1c2cccc3c2[C@H](CCC3)CN1[C@@H]1CN2CCC1CC2 [Palonosetron hydrochloride],0.198 ± 0.0067
6,COc1cc(NS(=O)(=O)c2ccc(N)cc2)nc(OC)n1 [Sulfadimethoxine],0.192 ± 0.0042
7,Cc1ccc(N(CC2=NCCN2)c2cccc(O)c2)cc1 [Phentolamine hydrochloride],0.193 ± 0.019
8,CN(C)CCCN1c2ccccc2Sc2ccc(C(F)(F)F)cc21 [Triflupromazine hydrochloride],0.0483 ± 0.00081
9,C[C@@H]1CCC[C@H](C)N1NC(=O)c1ccc(Cl)c(S(N)(=O)=O)c1 [Clopamide],0.199 ± 0.01
10,Brc1c(NC2=NCCN2)ccc2nccnc12 [Brimondine L-Tartrate],0.19 ± 0.02
11,CN1CCC(=C2c3ccccc3C=Cc3ccccc32)CC1 [Cyproheptadine hydrochloride],0.175 ± 0.015
12,Cc1ccc(C(=O)c2ccc(CC(=O)O)n2C)cc1 [Tolmetin sodium salt dihydrate],0.197 ± 0.024
13,CCCCCNC(=N)N/N=C/c1c[nH]c2ccc(OC)cc12 [Tegaserod maleate],0.0474 ± 0.0015
14,CCN1CCCC1CNC(=O)c1cc(S(N)(=O)=O)ccc1OC (stereo not given) [Sulpiride],0.221 ± 0.037
15,CC1CCc2cc(F)cc3c(=O)c(C(=O)O)cn1c23 (stereo not given) [Flumequine],0.0826 ± 0.0024
16,Cc1c(Cl)cccc1Nc1ccccc1C(=O)O [Tolfenamic acid],0.0686 ± 0.0054
17,Cn1c(=O)c2c(ncn2CC(=O)O)n(C)c1=O [Acefylline],0.196 ± 0.0038
18,NC(=O)c1cc[n+](CC2=C(C(=O)[O-])N3C(=O)[C@@H](NC(=O)[C@@H](c4ccccc4)S(=O)(=O)O)[C@H]3SC2)cc1 [Cefsulodin sodium salt],0.211 ± 0.013
19,CN[C@@H]1[C@H](O[C@H]2[C@H](O[C@H]3[C@H](O)[C@@H](O)[C@H](N=C(N)N)[C@@H](O)[C@@H]3N=C(N)N)O[C@@H](C)[C@]2(O)C=O)O[C@@H](CO)[C@H](O)[C@H]1O [Streptomycin sulfate],0.108 ± 0.048
20,Cc1c(-c2ccccc2)oc2c(C(=O)OCCN3CCCCC3)cccc2c1=O [Flavoxate hydrochloride],0.168 ± 0.011

# Same assay, conditions: arabinose induction (level): Low; compound 0.1 mM; raw OD600 reference: median of DMSO wells 0.227, cell-free background 0.041
row,Compound,growth
1,Cc1ncc(C[n+]2csc(CCO)c2C)c(N)n1 [Thiamine hydrochloride],0.217 ± 0.015
2,CCOC(=O)C1=C(C)NC(C)=C(C(=O)OC)C1c1cccc(Cl)c1Cl (stereo not given) [Felodipine],0.0792 ± 0.032
3,Cc1onc(-c2ccccc2)c1C(=O)N[C@@H]1C(=O)N2[C@@H]1SC(C)(C)[C@@H]2C(=O)O [Oxacillin sodium],0.243 ± 0.046
4,CN[C@H]1CC[C@@H](c2ccc(Cl)c(Cl)c2)c2ccccc21 [Sertraline],0.0522 ± 0.0014
5,O=C1c2cccc3c2[C@H](CCC3)CN1[C@@H]1CN2CCC1CC2 [Palonosetron hydrochloride],0.235 ± 0.02
6,COc1cc(NS(=O)(=O)c2ccc(N)cc2)nc(OC)n1 [Sulfadimethoxine],0.213 ± 0.015
7,Cc1ccc(N(CC2=NCCN2)c2cccc(O)c2)cc1 [Phentolamine hydrochloride],0.252 ± 0.024
8,CN(C)CCCN1c2ccccc2Sc2ccc(C(F)(F)F)cc21 [Triflupromazine hydrochloride],0.211 ± 0.15
9,C[C@@H]1CCC[C@H](C)N1NC(=O)c1ccc(Cl)c(S(N)(=O)=O)c1 [Clopamide],0.225 ± 0.0079
10,Brc1c(NC2=NCCN2)ccc2nccnc12 [Brimondine L-Tartrate],0.237 ± 0.033
11,CN1CCC(=C2c3ccccc3C=Cc3ccccc32)CC1 [Cyproheptadine hydrochloride],0.192 ± 0.011
12,Cc1ccc(C(=O)c2ccc(CC(=O)O)n2C)cc1 [Tolmetin sodium salt dihydrate],0.223 ± 0.028
13,CCCCCNC(=N)N/N=C/c1c[nH]c2ccc(OC)cc12 [Tegaserod maleate],0.0486 ± 0.0013
14,CCN1CCCC1CNC(=O)c1cc(S(N)(=O)=O)ccc1OC (stereo not given) [Sulpiride],0.253 ± 0.024
15,CC1CCc2cc(F)cc3c(=O)c(C(=O)O)cn1c23 (stereo not given) [Flumequine],0.0692 ± 0.0075
16,Cc1c(Cl)cccc1Nc1ccccc1C(=O)O [Tolfenamic acid],0.0876 ± 0.044
17,Cn1c(=O)c2c(ncn2CC(=O)O)n(C)c1=O [Acefylline],0.207 ± 0.021
18,NC(=O)c1cc[n+](CC2=C(C(=O)[O-])N3C(=O)[C@@H](NC(=O)[C@@H](c4ccccc4)S(=O)(=O)O)[C@H]3SC2)cc1 [Cefsulodin sodium salt],0.245 ± 0.015
19,CN[C@@H]1[C@H](O[C@H]2[C@H](O[C@H]3[C@H](O)[C@@H](O)[C@H](N=C(N)N)[C@@H](O)[C@@H]3N=C(N)N)O[C@@H](C)[C@]2(O)C=O)O[C@@H](CO)[C@H](O)[C@H]1O [Streptomycin sulfate],0.0695 ± 0.0084
20,Cc1c(-c2ccccc2)oc2c(C(=O)OCCN3CCCCC3)cccc2c1=O [Flavoxate hydrochloride],0.234 ± 0.12
